Laboratory results as given in PubChem BioAssay (NCI).
About 83,000 compounds went through this panel and 20% of them were active in at least one assay; those are over-represented in the sample as a whole.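 Interpretation: 100, growth as untreated; towards 0, rising growth inhibition; 0, no net growth; 0 to -100, cell death. Compounds scoring below 10 were considered active.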 Active and inactive are the calls of the source.

system: SW-620 colon; assay: NCI-60 one-dose screen, 48 h (100 = growth as untreated, 0 = no growth, -100 = all killed); conditions: 10 µM unless noted

Structure (SMILES)	growth
O=[N+]([O-])c1cc([N+](=O)[O-])c(C(F)(F)F)cc1NN=C(c1ccc(O)cc1)c1ccc(O)cc1	106% (inactive)
O=C(COc1cccc(/C=C2\Oc3ccccc3C2=O)c1)c1ccc([N+](=O)[O-])cc1	113% (inactive)
COc1cc(NCc2cn(-c3ccc(C(=O)O)cc3)nc2-c2ccc(C(=O)O)cc2)cc(OC)c1OC	92% (inactive)
COc1ncc(-c2ccc3nccc(C#CCCCCC(=O)NO)c3c2)cc1NS(=O)(=O)c1ccc(F)cc1F	-30.9% (active)
O=C(O)CSCc1nnc2n(Cc3ccccc3)c(=O)c3c4c(sc3n12)CCCC4	107% (inactive)
C[C@]12CCc3nc(Nc4ccccc4)sc3C1=CC[C@@H]1[C@@H]2CC[C@]2(C)/C(=N/NC(N)=S)CC[C@@H]12	18.2% (inactive)
C=C(C)C1CCC2(C(=O)O)CCC3(C)C(CCC4C5(C)CCC(OC(=O)NCc6ccccc6)C(C)(C)C5CCC43C)C12 (stereo not drawn)	34.9% (inactive)
CC(C)=CCC[C@](C)(O)[C@H]1CC[C@]2(C)[C@@H]1CC[C@@H]1[C@@]3(C)CC/C(=N/O)C(C)(C)[C@@H]3CC[C@]12C	-48% [100 µM] (active)
N#CC1C(=O)NC(c2ccccc2[N+](=O)[O-])c2sc3c(F)cccc3c21 (stereo not drawn)	21.9% (inactive)
Brc1ccc(-c2nnc3c4[nH]ccc4ncn23)cc1	94% (inactive)
CCCCCCCCCCCCNC(=S)N/N=C/c1ccccc1O	91.8% (inactive)
CC1(C)CC[C@]2(C(=O)O)CC[C@]3(C)[C@H](CC[C@@H]4[C@@]5(C)CCC(=O)C(C)(C)[C@@H]5CC[C@]43C)[C@H]2[C@H]1OC(=O)C(F)(F)F	-64.9% [100 µM] (active)
C#CCNC(=O)CC[C@@H](C)[C@H]1CC[C@H]2[C@@H]3CC[C@@H]4CC(=O)CC[C@]4(C)[C@H]3CC[C@]12C	-58.2% [100 µM] (active)
C=C(C)[C@@H]1CC[C@]2(C)[C@H](CC[C@@H]3[C@@H]([C@@](C)(O)CCC=C(C)C)CC[C@]32C)[C@@]1(C)CCC(=O)O	0.938% [100 µM] (active)
CCOC(=O)COc1ccc2c(c1)O/C(=C\c1ccc(O)cc1)C2=O	104% (inactive)
O=c1c2c3c(sc2n2cnnc2n1Cc1ccccc1)CCCC3	113% (inactive)
CC(C)CSc1ncnc2nc[nH]c12	104% (inactive)

Structure (SMILES)	growth
O=C(Oc1ccc(Cl)cc1[N+](=O)[O-])Oc1ccc(Cl)cc1[N+](=O)[O-]	109% (inactive)
CCOC(=O)c1nn(C2CCCCO2)c2ccc(NC(=O)CSc3nc4ccccc4c(=O)[nH]3)cc12 (stereo not drawn)	105% (inactive)
COc1ncc(-c2ccc3nccc(C#CCCCCC(=O)O)c3c2)cc1NS(=O)(=O)c1ccc(F)cc1F	50.7% (inactive)
CCN(CC)CCS(=O)(=O)CCNc1ccnc2cc(Cl)ccc12	7.17% (active)
Cc1cc(N2CCCCCC2)nc(N2CCN(CC(=O)Nc3ccc4c(ccn4Cc4ccccc4)c3)CC2)n1	63.2% (inactive)
COc1cc(-c2cc(-c3ccc(Nc4ncnc5cc(Cl)ccc45)cc3)nc(N3CCCCC3)n2)cc(OC)c1OC	97.7% (inactive)
O=C(Nc1cccc2cccnc12)c1cc(C(=O)c2ccc(Cl)cc2)n2ccc(-c3ccncc3)cc12	90.6% (inactive)
O=C1/C(=C/c2cccc(OCc3ccccc3)c2)Oc2cc(OCCN3CCCCC3)ccc21	67.3% (inactive)
COc1cc2c(c(OC)c1OC)-c1ccc(NNC(N)=S)c(=O)cc1[C@@H](NC(C)=O)CC2	24.9% (inactive)
CCOC(=O)c1nn(C2CCCCO2)c2ccc(NC(=O)CN3CCOCC3)cc12 (stereo not drawn)	104% (inactive)
O=S(=O)(NCc1ccccc1)c1ncnc2nc[nH]c12	103% (inactive)
COc1ccccc1S(=O)Nc1ccccc1 (stereo not drawn)	72% (inactive)
CC(=O)n1cc(C=O)c2ccccc21	102% (inactive)
CC(C)=CCC[C@](C)(O)[C@H]1CC[C@]2(C)[C@@H]1CC[C@@H]1[C@@]3(C)CC[C@H](OC(=O)CCC(=O)O)C(C)(C)[C@@H]3CC[C@]12C	12.1% [100 µM] (inactive)
COc1ccc(C2NC(=O)C(C#N)c3c2sc2c(F)cccc32)cc1 (stereo not drawn)	24.4% (inactive)
Cc1ccc(NC(=O)N[C@@H](Cc2cc(F)cc(F)c2)C(=O)N[C@@H]2C(=O)N3CCC[C@H]3C(=O)N3CCCC[C@H]3C(=O)N[C@@H](C)C(=O)N3C[C@H](C)C[C@H]3C(=O)O[C@H]2C)cc1	35.6% (inactive)
